Assay results taken from PubChem BioAssay (EPA / NIEHS).
The source made the active and inactive calls. The calls were made as follows: active = hit-call score of the fitted dose curve at least 0.9, where 1 is the maximum; inactive = score below 0.9.

What was measured:
[1] = APR_HepG2_P-H2AX_72hr: Apredica 72-hour HepG2 Assay for H2AX Phosphorylation (AID 2282916); conditions: imaging, actives raise or lower the signal;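 also: phospho-histone H2A.x immunostain intensity per cell marking DNA damage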
Method in brief: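 HepG2 cells treated 72 h at 0.39–200 uM, 0.5% DMSO final, duplicates. Formaldehyde-fixed, Triton-permeabilised, immunostained for phospho-H2A.x with Hoechst; fluorescence imaged at 20x, bidirectional fit versus DMSO.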

[2] = APR_HepG2_MitoMembPot_72hr: Apredica 72-hour HepG2 Assay for Mitochondrial Membrane Potential (AID 2282917); conditions: imaging, actives raise or lower the signal
Method in brief: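 HepG2 cells dosed 72 hr with compound at 0.39–200 uM in duplicate, 0.5% v/v DMSO final. Mitochondria stained with 250 nM MitoTracker Red CMXRos for 30 min before formaldehyde fixation, imaged by high-content fluorescence; bidirectional fit versus DMSO.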

[3] = APR_HepG2_MitoticArrest_72hr: Apredica 72-hour HepG2 Assay for Mitotic Arrest (AID 2282918); conditions: high-content imaging, actives raise or lower the signal
Method in brief: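 Using high-content imaging of fixed HepG2 cells, phospho-histone H3 signal was measured following a 72 hr incubation with ten-point compound dilutions up to 200 uM. DMSO served as the negative control and baseline for bidirectional curve fitting.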

[4] = APR_HepG2_MicrotubuleCSK_72hr: Apredica 72-hour HepG2 Assay for Microtubule CSK Stabilty (AID 2282919); conditions: HepG2 microtubule cytoskeleton, high-content imaging, actives raise or lower the signal
Method in brief: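 HepG2 cells were exposed 72 hr to compound at 0.39–200 uM in duplicate (0.5% DMSO final), then fixed and permeabilized. Alpha-tubulin immunofluorescence was imaged by high-content microscopy, with bidirectional fitting against DMSO and taxol as positive control.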

[5] = APR_HepG2_P-H2AX_24hr: Apredica 24-hour HepG2 Assay for H2AX Phosphorylation (AID 2282920); conditions: high-content imaging, actives raise or lower the signal
Method in brief: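 Human HepG2 liver cells, treated 24 hr with test chemicals (0.39–200 uM, final DMSO 0.5% v/v), are fixed and co-stained for phospho-H2A.x and c-Jun with Hoechst. Imaged intensity is fitted in both directions against DMSO controls.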

[6] = APR_HepG2_StressKinase_72hr: Apredica 72-hour HepG2 Assay for Stress Kinase (AID 2282921); conditions: HepG2 stress kinase (phospho-c-Jun) imaging, actives raise or lower the signal
Method in brief: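 HepG2 cells treated 72 hr with 0.39–200 uM compound, 0.5% v/v DMSO, duplicate wells. After formaldehyde fixation and Triton permeabilization, stained with anti-phospho-c-Jun (1:500) and Cy3 secondary, imaged at 20x. Fitted in both directions against DMSO.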

[7] = APR_HepG2_p53Act_72hr: Apredica 72-hour HepG2 Assay for p53 Activation (AID 2282923); conditions: high-content imaging, actives raise or lower the signal;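 also: average cellular p53 protein immunofluorescence intensity in HepG2 cells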
Method in brief: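 HepG2 cells exposed 72 h to 0.39–200 uM in 0.5% DMSO, duplicates. Fixed, permeabilized cells immunostained for p53 (Cy5) with Hoechst; imaged at 20x, fluorescence analyzed bidirectionally against DMSO.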

[8] = APR_HepG2_MitoMass_72hr: Apredica 72-hour HepG2 Assay for Mitochondrial Mass (AID 2282924); conditions: high-content imaging, actives raise or lower the signal;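 also: MitoTracker Red CMXRos stain intensity per cell imaged as mitochondrial mass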
Method in brief: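 HepG2 cells dosed 72 hr at 0.39–200 uM (0.5% DMSO), in duplicate. MitoTracker Red CMXRos 250 nM loaded 30 min before formaldehyde fixation; high-content fluorescence imaging, bidirectional fit versus DMSO.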

[9] = APR_HepG2_NuclearSize_72hr: Apredica 72-hour HepG2 Assay for Nuclear Size (AID 2282925); conditions: high-content imaging, actives raise or lower the signal
Method in brief: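 HepG2 cells dosed 72 h at 0.39–200 uM (10 concentrations, duplicate) in 0.5% v/v DMSO final. Fixed, Hoechst 33342-stained nuclei imaged; nuclear diameter measured by automated image analysis. Bidirectional fit versus DMSO.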

[10] = APR_HepG2_StressKinase_24hr: Apredica 24-hour HepG2 Assay for Stress Kinase (AID 2282922); conditions: HepG2 stress kinase (phospho-c-Jun) imaging, actives raise or lower the signal
Method in brief: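 HepG2 cells exposed 24 h to 0.39–200 uM compound in duplicate (0.5% v/v DMSO final). Cells fixed in 3.7% formaldehyde, permeabilized and immunostained for phospho-c-Jun; read by high-content fluorescence imaging, fitted bidirectionally against DMSO.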

Measured: AC50

Cc1ccc(C)c(O)c1
not listed: [10]
inactive: all other assays above

CC(C)CCCCCCOC(=O)c1ccc(C(=O)OCCCCCCC(C)C)c(C(=O)OCCCCCCC(C)C)c1
not listed: [2]
inactive: all other assays above

CCCN(C1CCN(C(=O)C2CCNCC2)CC1)[C@@H]1CCc2ccc(OC)cc2C1
inactive: [4] | [6] | [9]
active: [1] 64 µM | [3] 53 µM | [5] 80.8 µM | [7] 68.9 µM | [8] 111 µM

CN(C)c1ccc(Cc2ccc(N(C)C)cc2)cc1
active: [3] 30.7 µM | [4] 37.4 µM
not listed: [2]
inactive: all other assays above

CC(=O)OC[C@H]1O[C@@](COC(C)=O)(O[C@H]2O[C@H](COC(C)=O)[C@@H](OC(C)=O)[C@H](OC(C)=O)[C@H]2OC(C)=O)[C@@H](OC(C)=O)[C@@H]1OC(C)=O
not listed: [2] | [10]
inactive: all other assays above

Oc1ccc2c(c1)-c1ccccc1C2
inactive: [4] | [6] | [8] | [9]
active: [1] 89 µM | [3] 80.3 µM | [5] 117 µM | [7] 47.7 µM

CC1=CC(=O)CC(C)(C)C1
not listed: [2]
inactive: all other assays above

CCCCCCCCO
not listed: [2]
inactive: all other assays above

C=CCCCCCCCCC(=O)O
not listed: [2]
inactive: all other assays above

CC(C)=CCC/C(C)=C/CO
active: [7] 107 µM
not listed: [2] | [10]
inactive: all other assays above

CCOc1cccc(-n2cc(C(=O)N3CCN(c4cc(C(=O)O)c5ccccc5c4)CC3)nc2-c2ccc(C)cc2)c1
inactive: [4] | [10] | [8] | [9]
active: [1] 89.5 µM | [3] 77.2 µM | [5] 90.4 µM | [6] 60.2 µM | [7] 76.1 µM

C1N2CN3CN1CN(C2)C3
not listed: [2] | [10]
inactive: all other assays above

CN(C)c1ccc(N=NS(=O)(=O)O)cc1
active: [7] 57 µM
not listed: [2] | [10]
inactive: all other assays above

CCNc1ccccc1
not listed: [2] | [10]
inactive: all other assays above

CCCCCCCCCCCCc1ccccc1
not listed: [2] | [10]
inactive: all other assays above

CCOC(=O)c1ccc(C2CCC(NC[C@H](O)COc3ccc(O)c(NS(C)(=O)=O)c3)CC2)cc1 (stereo partly specified)
active: [1] 14 µM | [3] 20.3 µM | [4] 41.9 µM | [5] 40 µM | [7] 14.5 µM | [9] 22.7 µM
inactive: [6] | [8]

CCCC(=O)OCC
not listed: [2]
inactive: all other assays above

COCCOc1cc2cc(C(=O)NC3CCN(C(C)C)CC3)n(CC(=O)Nc3ccc(Cl)cn3)c2cn1
active: [3] 63.2 µM | [4] 83.7 µM | [5] 94.3 µM
not listed: [2] | [10]
inactive: all other assays above

COCCOCCOCCOC
not listed: [2]
inactive: all other assays above

Nc1cccc(N)c1
active: [5] 48.3 µM
not listed: [2]
inactive: all other assays above

O=C(NS(=O)(=O)/C=C/c1ccccc1)c1ccc(F)cc1Cl
not listed: [2] | [10]
inactive: all other assays above

O=C1OC(=O)C2C3C=CC(C3)C12 (stereo unspecified)
not listed: [2] | [10]
inactive: all other assays above

COc1cccc(-c2ccc(/C=C\CN3CCCCCC3)cc2Cl)c1
active: [1] 22.5 µM | [3] 17.6 µM | [5] 48.9 µM | [6] 32.3 µM | [10] 69.3 µM | [7] 22.5 µM | [9] 62 µM
inactive: [4] | [8]

CCCCCCCCCCCCCCCO
active: [3] 95.6 µM
not listed: [2] | [10]
inactive: all other assays above

CC1(C)C(=O)N(Br)C(=O)N1Br
not listed: [2]
inactive: all other assays above

CC[C@H]1CC[C@H](NCc2cc3c(cc2OC)[C@H]2C[C@H]2C(=O)N3C)[C@H](c2ccccc2)N1
not listed: [2] | [10]
inactive: all other assays above

NC(=O)NO
not listed: [2] | [10]
inactive: all other assays above

O=c1[nH]c2ccc(S(=O)CCN3CCC(Cc4ccc(F)cc4)CC3)cc2o1 (stereo unspecified)
active: [1] 111 µM
not listed: [2] | [10]
inactive: all other assays above

O=C1CCC(N2C(=O)c3ccccc3C2=O)C(=O)N1 (stereo unspecified)
not listed: [2] | [10]
inactive: all other assays above

CCCCCCc1ccc(O)cc1O
active: [3] 33.7 µM | [5] 101 µM | [10] 158 µM
not listed: [2]
inactive: all other assays above

CC[C@H](C)C(=O)O[C@H]1C[C@@H](C)C=C2C=C[C@H](C)[C@H](CC[C@@H]3C[C@@H](O)CC(=O)O3)[C@H]21
active: [1] 5.29 µM | [3] 4.53 µM | [5] 2.46 µM | [7] 3.64 µM | [8] 131 µM
inactive: [4] | [6] | [9]
